# Screens (PubChem BioAssay)
# A selection: hits, their analogues and other compounds. The true share with any hit is near 2.4%.
# A549 viability: Nrf2 qHTS screen for inhibitors: counterscreen for cytotoxicity; A549 ARE-Fluc cells, CellTiter-Fluor viability, 18-24 h; Potency, µM (series often up to 46 µM), for the others: top-dose activity change, negative = cytotoxicity, most hits filed as inhibitors; 390,000 tested, 0.16% active; note: % is set by controls: 0 for no effect and ±100 for the full control effect
#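 A549 ARE_Fluc cells in 5% FBS OPTI-MEM were exposed to compounds in concentration-response for 18-24 h at 37 deg C. Viability was read by CellTiter-Fluor fluorescence (Ex 405/Em 525) after 30 min, before the luciferase read.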
# Epigenetic derep: Quantitative High-Throughput Screen for Regulators of Epigenetic Control; murine LDR cells, GFP reporter derepression, 30 h; Potency, µM (highest dose often 53.9 µM), inactives show at the highest dose GFP activation, usual class: activators; 280,000 tested, 0.2% active; AID 1865, 2009; note: % of control where 0% means no effect; nearly all actives have a fitted effect of over 60% in size
#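 GFP-positive cell count by laser-scanning cytometry (objects 20–120 um) after 30 h, 37 C compound exposure of murine LDR cells; reporter is CMV-GFP integrated at a silenced locus, inducible by HDAC or DNMT inhibitors.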
# PINK1 modulator: A Quantitative High throughput Screen to Identify Chemical Modulators of PINK1 Expression. 410,000 tested, 0.2% active. PINK1 immunofluorescence, high-content cytometry, 24 h. Potency, µM (titrated, usually from 76.6 µM), for the others: top-dose activation (PINK1 increase), most hits filed as activators; active = well fitted activation curve with a large enough effect; inconclusive = small, poorly fitted or top-dose-only effect; cell line not stated here; note: % of control where 0% means no effect; nearly all actives have a fitted effect of over 65% in size
#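 PINK1 protein level read as immunofluorescence by microplate cytometer in a fixed, stained stable cell line after 24 h exposure to five compound concentrations, with CCCP as control.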
# Nrf2 activator: qHTS of Nrf2 Activators | AREc32 ARE-luciferase reporter (MCF7-derived line), luminescence, 24 h | AID 624171, 2012 | 410,000 tested, 0.31% active | Potency, µM (doses to about 46.1 µM), for inactives: at the top dose activation, usual class: activators; note: % of control where 0% means no effect; nearly all actives have a fitted effect of over 65% in size
#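 Nrf2 activation is followed as ARE-luciferase induction in the AREc32 line after one day of compound treatment; luminescence is read with Steady-Glo.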
# Nrf2 inh: Nrf2 qHTS screen for inhibitors | Potency, µM (top dose mostly 46 µM), inactives show top-dose activity change, negative = inhibition, hits mostly inhibitors | 360,000 tested, 2.1% active | A549 ARE-Fluc reporter, luciferase luminescence, 18-24 h; note: % is set by controls: 0 for no effect and ±100 for the full control effect; nearly all actives have a fitted effect of over 60% in size
#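 Concentration-response testing used A549 ARE_Fluc cells at 5000 cells/well. Following an 18-24 h compound incubation, viability was read by fluorescence (Ex 405/Em 525) and luciferase output by luminescence.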
# Numbers without * were called inactive; ? = inconclusive; / = no result given; [ ] = remark or other dose. Unless noted, calls come from the whole dose curve; as a rule, active = well fitted curve in the direction sought with a large enough effect; inconclusive = small, poorly fitted or top-dose-only effect, or another doubt; inactive = no such curve, though single readings can be large; an effect the other way counts as inactive or inconclusive. Potency is the fitted concentration of half-maximal effect.
SMILES,A549 viability,Epigenetic derep,PINK1 modulator,Nrf2 activator,Nrf2 inh
Cc1ccc(-n2c(O)c(C=NCc3ccccn3)c3ccccc3c2=O)cc1C,-15%,0%,2%,10%,10µM*
COc1cc2c(cc1OC)C1(Nc3c-2c(Cc2ccccc2)nn3-c2ccccc2)C(=O)Nc2ccccc21 (configuration not stated),?,5%,0%,0%,12µM*
COc1ccc(-c2c3c(=O)n(C)c(=O)n(C)c3c3n2-c2ccccc2NC3c2ccco2)cc1 (configuration not stated),7%,-4%,0%,7%,19%
CC(=O)NC(=S)Nc1cc(C(F)(F)F)ccc1N1CCOCC1,3%,-2%,1%,4%,26µM*
Cc1nc2ccccn2c1C(O)(c1ccccc1)c1ccccc1,0%,/,/,/,-2%
COC(=O)c1ccc2nc(-c3ccc(F)cc3)c(Cc3ccc(OC)cc3C)n2c1,/,/,2%,0%,/
O=S(=O)(NCCNc1ncc(C(F)(F)F)cc1Cl)C(F)(F)F,?,-2%,40µM*,7%,?
Cc1ccc(C(=O)Nc2cccnc2)cc1S(=O)(=O)N1CCCCC1,-4%,2%,2%,1%,21µM*
Nc1nonc1C(=O)N/N=C/c1cc2c(cc1[N+](=O)[O-])OCO2,0%,/,40µM*,0%,8%
Nc1nonc1N/N=C\c1ccccc1,3%,0%,0%,-1%,-1%
COc1ccc2c(c1)CCc1cnc(-n3ncc(C(=O)NCCCc4ccncc4)c3C)nc1-2,/,/,2%,/,/
Cn1cc(C(=O)c2ccc(Cl)cc2Cl)cc1C(=O)N/N=C(\N)COc1ccc(Cl)cc1Cl,?,1%,3%,-1%,21µM*
Cc1nnc(NC(=O)c2sc3nc(-c4cccs4)cc(C(F)(F)F)c3c2N)s1,-22%,9%,-1%,3%,?
CCc1ccccc1NC(=O)c1cc2nc(-c3ccc(OC)c(OC)c3)cc(C(F)(F)F)n2n1,-3%,0%,0%,-1%,2%
O=C1CSC(=S)N1Cc1cccnc1,?,2%,9%,8.9µM*,8%
Nc1c(C(=O)Nc2ccc(S(=O)(=O)N3CCCC3)cc2)sc2nc3ccc(OC(F)(F)F)cc3cc12,?,7.9µM*,?,9%,?
O=C(CNC(=S)NC(=O)c1ccccc1Br)c1ccccc1,8%,-2%,9%,2.2µM*,?
Cc1csc(SCC(=O)N2CCOc3ccc(C(O)C4CCCCC4)cc3C2)n1 (configuration not stated),/,/,1%,/,/
CCN1C(=NCCCOC(C)C)N[C@@H](CCc2ccccc2)[C@H](C(=O)NCCCOC(C)C)[C@H]1C,-13%,/,22µM*,0%,?
Cc1noc(C)c1COc1ccccc1C(=O)N1CCN(c2cccc(Cl)c2)CC1,-3%,/,10%,-1%,-9%
Cc1ccccc1CN1C(=O)c2ccccc2Sc2ccc(C(=O)NCCc3ccccc3)cc21,9%,6%,0%,5%,/
C/C=C\C[C@H](C)[C@H](O)[C@H]1C(=O)N[C@@H](CC)C(=O)N(C)CC(=O)N(C)[C@@H](CC(C)C)C(=O)N[C@@H](C(C)C)C(=O)N(C)[C@@H](CC(C)C)C(=O)N[C@@H](C)C(=O)N[C@@H](C)C(=O)N(C)[C@@H](CC(C)C)C(=O)N(C)[C@@H](CC(C)C)C(=O)N(C)[C@@H](C(C)C)C(=O)N1C,/,0%[16.9 µM],/,/,/
Oc1ccc(CNc2ccc(F)cc2)c2cccnc12,?,1%,1%,0%,7.3µM*
COc1ccc(F)c(CN2CCOc3ccc(CN4CCC(O)(c5cccnc5)CC4)cc3C2)c1,/,/,0%,/,/
Oc1c(Cl)cc(CN2CCOCC2)c2cccnc12,?,/,?,8%,?
SMILES,A549 viability,Epigenetic derep,PINK1 modulator,Nrf2 activator,Nrf2 inh
Cn1c(C(=O)NCCc2ccccc2)cc2c(=O)n3ccccc3nc21,-12%,0%,0%,0%,12%
O=C(c1cnn(-c2nccc(-c3ccco3)n2)c1C1CC1)N1CCCCC1c1cccnc1 (configuration not stated),/,/,0%,/,/
COc1ccc2[nH]c3c(Cl)ncnc3c2c1,0%,-1%,5%,0%[9.22 µM],0%
CN(C(=O)c1ccc(NC(=O)Cc2ccc(NC(=O)C3CCN(C(=O)CCc4ccccc4)CC3)cc2)cc1)C1CCCC1,-10%,/,4%,0%,?
Cc1nc(N2CCOCC2)c2c(C(=O)N(C)Cc3ccccc3)c(C)oc2n1,9%,-1%,-10%,0%,17%
CCN(CC)c1ccc(NC(=O)CN2C(=O)CSc3ncccc32)c(C)c1,-4%,0%,2%,0%,10µM*
CC(C)(C)c1ccc(OCCn2c(CCNC(=O)C3CCCCC3)nc3ccccc32)cc1,-29%,/,8%,/,18µM*
Cc1cccc(C)c1Nc1c(-c2ccsc2)nc2ccccn12,-22%,-1%,3%,1%,18µM*
CCOc1ccc(N(Cc2cc3cc(C)ccc3[nH]c2=O)C(=O)c2cccc(Cl)c2)cc1,0%,-2%,-1%,0%,19%
O=C(Nc1nc(=O)c2ccccc2s1)c1ccccc1,-2%,32%,-1%,2µM*,?
O=C(N/N=C/c1ccc([N+](=O)[O-])s1)c1cccc(Br)c1,?,-1%,-2%,0%,21µM*
Cc1ccc(OCC(=O)N2CCN(c3nnc(-c4ccc(C)cc4)c4ccccc34)CC2)cc1,?,5%,-1%[38.3 µM],-1%,18µM*
Cc1ccc(NC(=O)NC(C)c2c(-n3cccc3)sc(C)c2C)cc1F (configuration not stated),?,0%,?,0%,23µM*
CCc1nnc(NC(=O)c2cc(S(=O)(=O)N(CC)CC)ccc2Cl)s1,-17%,5%,2%[38.3 µM],3%,16µM*
CC(=O)c1c(C)[nH]c(C(=O)CSc2nnc(-c3ccccc3)o2)c1C,-14%,-1%,5%,0%,21µM*
CCC(C)c1ccccc1OCCn1c(CCNC(=O)C2CCCCC2)nc2ccccc21 (configuration not stated),-30%,/,-1%,/,?
CCOC(=O)c1c(-c2ccc(C)cc2C)csc1NC(=O)c1ccccc1Cl,6%,-2%,1%,0%,6%
COc1ccc2nc3c(nc2c1)C(=O)c1ccccc1-3,/,-3%,/,/,/
Cc1cccc(NC(=O)/C=C/c2ccc([N+](=O)[O-])s2)c1,-27%,7.1µM*,-1%,?,-6%
Cc1cccc(NS(=O)(=O)c2ccc3c(c2)CC(C)N3C(=O)C2CCC2)c1C (configuration not stated),-4%,1%,2%,0%,?
O=C(NC(=S)Nc1cccnc1)c1cccs1,2%,-6%,0%,3%,?
